{"source": "PubChem BioAssay AID1159580", "about": "(chemical genetic matrix, 2015)", "experiment": "chemical genetic growth profiling, strain panel (AID 1159580);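 note: tested at 20 µM; growth read once vehicle control cultures reached saturation at 30 °C; 1 = growth at the plate median or of vehicle wells; lower values mean less growth of the strain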", "details": "S. cerevisiae deletion strains, growth OD", "note": "Values joined by “and” are separate entries in the source; they are usually repeats but may differ in a detail not shown here. Equal entries are not always repeated. Out of some 5,500 compounds screened, about 2,000 (36%) were called active. Another 18% or so got no clear call; they are omitted. Cut-off read from the data, not from the text of the source: active = normalized growth mostly below about 0.91 (no sharp cut-off); inconclusive = no clear call, values can overlap the other calls; inactive = mostly above about 0.92. The list shows a part of the results."}
{"smiles": "CC(=O)[C@H]1CCC2C3CCC4=CC(=O)CC[C@]4(C)C3CC[C@@]21C", "note": "(some centres not stated)", "values": [{"measurement": "normalized growth", "setting": "locus YAL013W, strain DEP1, stronger effect = lower value", "value": "0.963 (inactive)"}, {"measurement": "normalized growth", "setting": "locus YAL021C, strain ccr4, stronger effect = lower value", "value": "0.901 (active)"}, {"measurement": "normalized growth", "setting": "locus YAL026C, strain drs2, stronger effect = lower value", "value": "0.936 (inactive)"}, {"measurement": "normalized growth", "setting": "locus YAL030W, strain snc1, stronger effect = lower value", "value": "0.975 (inactive)"}, {"measurement": "normalized growth", "setting": "locus YBL061C, strain skt5, stronger effect = lower value", "value": "0.968 (inactive)"}, {"measurement": "normalized growth", "setting": "locus YBR009C, strain hhf1, stronger effect = lower value", "value": "0.909 (inactive)"}, {"measurement": "normalized growth", "setting": "locus YBR021W, strain FUR4, stronger effect = lower value", "value": "0.93 (inactive)"}, {"measurement": "normalized growth", "setting": "locus YBR023C, strain chs3, stronger effect = lower value", "value": "0.957 (inactive)"}, {"measurement": "normalized growth", "setting": "locus YBR171W, strain sec66, stronger effect = lower value", "value": "0.933 (inactive)"}, {"measurement": "normalized growth", "setting": "locus YBR229C, strain ROT2, stronger effect = lower value", "value": "0.981 (inactive)"}, {"measurement": "normalized growth", "setting": "locus YBR231C, strain swc5, stronger effect = lower value", "value": "0.951 (inactive)"}, {"measurement": "normalized growth", "setting": "locus YBR279W, strain paf1, stronger effect = lower value", "value": "0.994 (inactive)"}, {"measurement": "normalized growth", "setting": "locus YCL011C, strain gbp2, stronger effect = lower value", "value": "0.971 (inactive)"}, {"measurement": "normalized growth", "setting": "locus YCL016C, strain dcc1, stronger effect = lower value", "value": "0.963 (inactive)"}, {"measurement": "normalized growth", "setting": "locus YCL029C, strain bik1, stronger effect = lower value", "value": "0.735 (active)"}, {"measurement": "normalized growth", "setting": "locus YCL061C, strain MRC1, stronger effect = lower value", "value": "0.955 (inactive)"}, {"measurement": "normalized growth", "setting": "locus YCL069W, strain vba3, stronger effect = lower value", "value": "0.976 (inactive)"}, {"measurement": "normalized growth", "setting": "locus YCR088W, strain abp1, stronger effect = lower value", "value": "0.99 (inactive)"}, {"measurement": "normalized growth", "setting": "locus YDL005C, strain med2, stronger effect = lower value", "value": "0.987 (inactive)"}, {"measurement": "normalized growth", "setting": "locus YDL035C, strain GPR1, stronger effect = lower value", "value": "0.936 (inactive)"}, {"measurement": "normalized growth", "setting": "locus YDL040C, strain nat1, stronger effect = lower value", "value": "0.981 (inactive)"}, {"measurement": "normalized growth", "setting": "locus YDL074C, strain BRE1, stronger effect = lower value", "value": "0.862 (inactive)"}, {"measurement": "normalized growth", "setting": "locus YDL101C, strain DUN1, stronger effect = lower value", "value": "0.977 (inactive)"}, {"measurement": "normalized growth", "setting": "locus YDL134C, strain PPH21, stronger effect = lower value", "value": "0.962 (inactive)"}, {"measurement": "normalized growth", "setting": "locus YDL185W, strain tfp1, stronger effect = lower value", "value": "0.923 (inactive)"}, {"measurement": "normalized growth", "setting": "locus YDL192W, strain arf1, stronger effect = lower value", "value": "0.719 (active)"}, {"measurement": "normalized growth", "setting": "locus YDR001C, strain nth1, stronger effect = lower value", "value": "0.98 (inactive)"}, {"measurement": "normalized growth", "setting": "locus YDR069C, strain doa4, stronger effect = lower value", "value": "0.963 (inactive)"}, {"measurement": "normalized growth", "setting": "locus YDR101C, strain arx1, stronger effect = lower value", "value": "0.908 (active)"}, {"measurement": "normalized growth", "setting": "locus YDR137W, strain rgp1, stronger effect = lower value", "value": "0.49 (active)"}, {"measurement": "normalized growth", "setting": "locus YDR150W, strain NUM1, stronger effect = lower value", "value": "0.983 (inactive)"}, {"measurement": "normalized growth", "setting": "locus YDR159W, strain sac3, stronger effect = lower value", "value": "0.879 (inactive)"}, {"measurement": "normalized growth", "setting": "locus YDR162C, strain NBP2, stronger effect = lower value", "value": "0.583 (active)"}, {"measurement": "normalized growth", "setting": "locus YDR195W, strain ref2", "value": "1.29 [resistant] (active)"}, {"measurement": "normalized growth", "setting": "locus YDR297W, strain sur2, stronger effect = lower value", "value": "0.972 (inactive)"}, {"measurement": "normalized growth", "setting": "locus YDR318W, strain mcm21, stronger effect = lower value", "value": "0.671 (active)"}, {"measurement": "normalized growth", "setting": "locus YDR334W, strain swr1, stronger effect = lower value", "value": "0.985 (inactive)"}, {"measurement": "normalized growth", "setting": "locus YDR335W, strain msn5, stronger effect = lower value", "value": "0.948 (inactive)"}, {"measurement": "normalized growth", "setting": "locus YDR388W, stronger effect = lower value", "value": "0.854 (active)"}, {"measurement": "normalized growth", "setting": "locus YDR392W, strain spt3, stronger effect = lower value", "value": "0.247 (active)"}, {"measurement": "normalized growth", "setting": "locus YDR502C, strain sam2, stronger effect = lower value", "value": "0.77 (active)"}, {"measurement": "normalized growth", "setting": "locus YEL003W, strain gim4, stronger effect = lower value", "value": "0.931 (inactive)"}, {"measurement": "normalized growth", "setting": "locus YEL037C, strain rad23, stronger effect = lower value", "value": "0.974 (inactive)"}, {"measurement": "normalized growth", "setting": "locus YEL061C, strain CIN8 (second series), stronger effect = lower value", "value": "0.972 (inactive)"}, {"measurement": "normalized growth", "setting": "locus YEL061C, strain CIN8, stronger effect = lower value", "value": "0.971 (inactive)"}, {"measurement": "normalized growth", "setting": "locus YER015W, strain faa2, stronger effect = lower value", "value": "0.969 (inactive)"}, {"measurement": "normalized growth", "setting": "locus YER016W, strain bim1, stronger effect = lower value", "value": "0.953 (inactive)"}, {"measurement": "normalized growth", "setting": "locus YER110C, stronger effect = lower value", "value": "0.916 (inactive)"}, {"measurement": "normalized growth", "setting": "locus YER111C, strain swi4, stronger effect = lower value", "value": "0.954 (inactive)"}, {"measurement": "normalized growth", "setting": "locus YER155C, strain BEM2 (second series), stronger effect = lower value", "value": "0.555 (active)"}, {"measurement": "normalized growth", "setting": "locus YER155C, strain BEM2, stronger effect = lower value", "value": "0.991 (inactive)"}, {"measurement": "normalized growth", "setting": "locus YER167W, strain BCK2, stronger effect = lower value", "value": "0.93 (inactive)"}, {"measurement": "normalized growth", "setting": "locus YFR010W, strain ubp6, stronger effect = lower value", "value": "0.994 (inactive)"}, {"measurement": "normalized growth", "setting": "locus YGL078C, strain dbp3, stronger effect = lower value", "value": "0.961 (inactive)"}, {"measurement": "normalized growth", "setting": "locus YGL086W, strain mad1, stronger effect = lower value", "value": "0.743 (active)"}, {"measurement": "normalized growth", "setting": "locus YGL167C, strain pmr1, stronger effect = lower value", "value": "0.94 (inactive)"}, {"measurement": "normalized growth", "setting": "locus YGL173C, strain kem1, stronger effect = lower value", "value": "0.91 (inactive)"}, {"measurement": "normalized growth", "setting": "locus YGL227W, strain vid30, stronger effect = lower value", "value": "0.999 (inactive)"}, {"measurement": "normalized growth", "setting": "locus YGL240W, strain doc1, stronger effect = lower value", "value": "0.906 (inactive)"}, {"measurement": "normalized growth", "setting": "locus YGL248W, strain PDE1, stronger effect = lower value", "value": "0.968 (inactive)"}, {"measurement": "normalized growth", "setting": "locus YGL253W, strain hxk2, stronger effect = lower value", "value": "0.879 (active)"}, {"measurement": "normalized growth", "setting": "locus YGR078C, strain PAC10, stronger effect = lower value", "value": "0.898 (inactive)"}, {"measurement": "normalized growth", "setting": "locus YGR135W, strain pre9, stronger effect = lower value", "value": "0.731 (active)"}, {"measurement": "normalized growth", "setting": "locus YGR229C, strain SMI1, stronger effect = lower value", "value": "1.02 (inactive)"}, {"measurement": "normalized growth", "setting": "locus YGR252W, strain gcn5, stronger effect = lower value", "value": "0.924 (inactive)"}, {"measurement": "normalized growth", "setting": "locus YHR013C, strain ard1, stronger effect = lower value", "value": "1.06 (inactive)"}, {"measurement": "normalized growth", "setting": "locus YHR027C, strain rpn1, stronger effect = lower value", "value": "0.97 (inactive)"}, {"measurement": "normalized growth", "setting": "locus YHR030C, strain SLT2, stronger effect = lower value", "value": "0.925 (inactive) and 0.973 (inactive)"}, {"measurement": "normalized growth", "setting": "locus YHR079C, strain IRE1 (second series), stronger effect = lower value", "value": "0.85 (active)"}, {"measurement": "normalized growth", "setting": "locus YHR079C, strain IRE1, stronger effect = lower value", "value": "0.984 (inactive)"}, {"measurement": "normalized growth", "setting": "locus YHR094C, strain hxt1, stronger effect = lower value", "value": "0.907 (active)"}, {"measurement": "normalized growth", "setting": "locus YHR129C, strain ARP1, stronger effect = lower value", "value": "0.973 (inactive)"}, {"measurement": "normalized growth", "setting": "locus YHR142W, strain chs7, stronger effect = lower value", "value": "0.85 (active)"}, {"measurement": "normalized growth", "setting": "locus YHR200W, strain rpn10, stronger effect = lower value", "value": "0.884 (active)"}, {"measurement": "normalized growth", "setting": "locus YIL066C, strain RNR3, stronger effect = lower value", "value": "0.902 (inactive)"}, {"measurement": "normalized growth", "setting": "locus YIL073C, strain SPO22, stronger effect = lower value", "value": "0.893 (inactive)"}, {"measurement": "normalized growth", "setting": "locus YIL125W, strain kgd1, stronger effect = lower value", "value": "0.958 (inactive)"}, {"measurement": "normalized growth", "setting": "locus YIR030C, strain dcg1, stronger effect = lower value", "value": "0.922 (active)"}, {"measurement": "normalized growth", "setting": "locus YJL092W, strain hpr5, stronger effect = lower value", "value": "0.969 (inactive)"}, {"measurement": "normalized growth", "setting": "locus YJL095W, strain BCK1 (second series), stronger effect = lower value", "value": "0.869 (active)"}, {"measurement": "normalized growth", "setting": "locus YJL095W, strain BCK1, stronger effect = lower value", "value": "0.777 (active) and 0.981 (inactive)"}, {"measurement": "normalized growth", "setting": "locus YJL115W, strain asf1, stronger effect = lower value", "value": "0.98 (inactive)"}, {"measurement": "normalized growth", "setting": "locus YJL129C, strain trk1, stronger effect = lower value", "value": "0.865 (active)"}, {"measurement": "normalized growth", "setting": "locus YJL134W, strain LCB3, stronger effect = lower value", "value": "0.98 (inactive)"}, {"measurement": "normalized growth", "setting": "locus YJL154C, strain vps35, stronger effect = lower value", "value": "0.986 (inactive)"}, {"measurement": "normalized growth", "setting": "locus YJL164C, strain tpk1, stronger effect = lower value", "value": "0.929 (inactive)"}, {"measurement": "normalized growth", "setting": "locus YJL166W, strain qcr8, stronger effect = lower value", "value": "0.916 (inactive)"}, {"measurement": "normalized growth", "setting": "locus YJL168C, strain set2, stronger effect = lower value", "value": "0.934 (inactive)"}, {"measurement": "normalized growth", "setting": "locus YJL187C, strain SWE1 (second series), stronger effect = lower value", "value": "0.96 (inactive)"}, {"measurement": "normalized growth", "setting": "locus YJL187C, strain SWE1, stronger effect = lower value", "value": "0.969 (inactive)"}, {"measurement": "normalized growth", "setting": "locus YJR043C, strain POL32, stronger effect = lower value", "value": "0.986 (inactive)"}, {"measurement": "normalized growth", "setting": "locus YJR066W, strain TOR1, stronger effect = lower value", "value": "0.93 (inactive)"}]}
